Test results taken from PubChem BioAssay AID1209 (Sanford-Burnham Center for Chemical Genomics, 2008).
Screen size: about 190,000 compounds; about 810 (0.43%) were called active. This is one part of a sample in which actives are shown more often than they occur. Rule as the data show it: active = inhibition above about 50%; inactive = the rest.

molecular target: Mannose-6-phosphate isomerase (Homo sapiens) (UniProt P34949); assay: inhibitors of human PMI, primary screen, biochemical, fluorescence intensity, coupled assay (AID 1209); conditions: purified PMI enzyme, at 20 µM, active compounds read high;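 also: plate controls were DMSO vehicle for no effect and wells lacking substrate for full effect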
Sequence (P34949 whole entry, looked up): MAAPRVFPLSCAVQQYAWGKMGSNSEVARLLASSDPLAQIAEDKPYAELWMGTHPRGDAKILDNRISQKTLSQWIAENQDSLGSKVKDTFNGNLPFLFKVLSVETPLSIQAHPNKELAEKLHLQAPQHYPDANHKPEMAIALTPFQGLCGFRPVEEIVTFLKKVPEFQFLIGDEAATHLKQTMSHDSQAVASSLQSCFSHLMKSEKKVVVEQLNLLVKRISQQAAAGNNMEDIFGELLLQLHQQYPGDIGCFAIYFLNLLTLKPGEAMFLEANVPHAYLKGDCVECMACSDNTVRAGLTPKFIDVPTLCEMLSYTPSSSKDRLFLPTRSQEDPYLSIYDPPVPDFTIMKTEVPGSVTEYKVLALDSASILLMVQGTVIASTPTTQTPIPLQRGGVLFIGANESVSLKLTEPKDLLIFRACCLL

inhibition, inactive:
COc1cc2c(cc1OC)C(=S)NC1(CCCC1)C2 -19.1%
COc1cc(C(=O)O/N=C2\C=CC(=O)C=C2C)cc(OC)c1OC 46.4%
CC(C(=O)N1CCCCC1)n1sc2ccccc2c1=O (configuration not stated) -2.6%
Cc1sc(NC(=O)COc2ccccc2)c(C#N)c1-c1ccccc1 4.5%
CC(C)(C)c1ccc(C(=O)CSc2n[nH]c(=O)[nH]c2=O)cc1 -4.4%
CCOC(=O)Cc1csc(NC(=O)CC)n1 -9.9%
CCN=c1scc(-c2ccco2)n1/N=C/c1ccc(O)cc1 -4.3%
CCc1c(C)sc(NC(=O)Cn2nc(C(F)(F)F)c3c2CCCC3)c1C#N 15.3%
Cc1cc(C(=O)Nc2cccc3ccccc23)n(-c2ccccc2)n1 -11.6%
COCCN1C(=O)Cc2c1nc(N)c1c(N)nc(N3CCN(c4ccc(F)cc4)CC3)c(C#N)c21 40.2%
CCn1c(SCC(=O)N/N=C/c2cc(OC)c(O)c(OC)c2)nc2ccccc21 -0.1%
CC(=O)n1cc(C(C[N+](=O)[O-])SCCN)c2ccccc21 (configuration not stated) 6.6%
CCN(C(=O)c1ccnn1C)c1ccccc1 -6.3%
COc1ccc(NC(=O)c2c(F)cccc2F)cc1S(=O)(=O)Nc1ccc(Br)cc1 19.4%
CCN1CCCC1CNC(=O)CSc1cc(=O)n(C)c2cc(Cl)ccc12 (configuration not stated) -0.3%
CCn1c(SCC(=O)c2ccc(CNC(C)=O)o2)nnc1-c1cccs1 -9%
COc1ccc(N(C(=O)CCl)C(C(=O)NCCc2ccccc2)c2cccs2)cc1Cl (configuration not stated) -8.6%
CN(C)Cc1c(O)ccc2c3c(c(=O)oc12)CCCCC3 -0.4%
CC(C)c1ccc(S(=O)(=O)/N=C2/C=CC(=O)c3ccccc32)cc1 34.5%
Cc1cccc(N2C(=O)CC(Sc3ncn[nH]3)C2=O)c1 (configuration not stated) 34.7%
CCN(C(=S)NCc1ccccc1)c1cccc2ccccc12 6.3%
Cc1cccc(NCc2ccccc2O)c1C 29%
COc1cccc(N2CCN(Cc3ccsc3)CC2)c1 -5.2%
Cc1cccc(/C(N)=N/OC(=O)c2ccc(Br)o2)c1 12.6%
Cc1cccnc1Nc1nc(-c2ccc(O)cc2O)cs1 10.6%
O=C1COc2ccc(C(=O)c3ccccc3C(=O)O)cc2N1 -8.8%
Fc1ccc(-c2nnc3sc(C4COc5ccccc5O4)nn23)cc1 (configuration not stated) 0.9%
O=C(c1cccnc1)N1CCN(c2ccc(Cl)cc2)CC1 -6.6%
COc1cc(/C=C(\C#N)c2nc3ccc(C)cc3[nH]2)cc([N+](=O)[O-])c1O 46.2%
Cc1ccsc1/C=C1\CCc2ccccc2C1=O 25.2%
COc1ccc(-c2csc(Nc3ccc(C)cn3)n2)cc1 -1.5%
COc1ccc(N2C(=O)CCC(C(=O)NCCN3CCOCC3)C2c2ccc(OC)c(OC)c2)cc1 (configuration not stated) 17.2%
S=C(c1ccc(-c2cc(Cl)ccc2Cl)o1)N1CCOCC1 11.6%
COC(=O)c1ccccc1NC(=O)c1ccc(-c2ccccc2F)o1 -1.4%
COc1ccc(-c2nc(CSCC(=O)NC3CCCc4ccccc43)c(C)o2)cc1 (configuration not stated) 7%
Cc1ccccc1N1C(=O)CSC1=C(C#N)C#N -15.3%
CC1CCCC2(C1)NC(=S)N(c1ccccc1)N2 (configuration not stated) -48.4%
Cc1sc(/N=C/c2ccccc2O)c(C#N)c1C 0.9%
CN1CCN(/N=C/c2nc(-c3cccc([N+](=O)[O-])c3)n3ccccc23)CC1 8.1%
S=C(NCC1CCCO1)Nc1cccc(Cl)c1 (configuration not stated) -4.4%
COc1ccc2ccccc2c1C1CC(=O)N2CN(Cc3ccco3)CSC2=C1C#N (configuration not stated) 46.4%
CC(C)(C)C(=O)CSc1nc2c(c(-c3cccs3)c1C#N)CCC2 -25.9%

inhibition, active:
CCN(CC)c1ccc(NC(=O)c2cccc(C)c2)cc1S(=O)(=O)Nc1ccccc1OC 53.3%
Cc1cc(C)nc(/N=c2/ssnc2Cl)c1 60.1%
CCOC(=O)c1sc(N)c(C(=O)Nc2ccccc2OC)c1C 60.2%
CN(C)/C=C1\Oc2ccc3ccccc3c2C1=O 86.5%
Cc1sc(NC(=S)NC(=O)c2ccco2)c(C(N)=O)c1C 50.4%
CC(C)CCNC(=O)Cc1ccc(Nc2nc(=S)[nH]c3ccccc23)cc1 51.6%
CN1C(=O)C(Cl)(Cl)C(=O)c2ccccc21 77.4%
CCOCCCNC(=O)CCC(=O)NNc1nc2ccccc2c2nc(C)nn12 57.5%
COC(=O)c1ccc(C(=O)OC)c(-n2c(=O)c3ccccc3c3ccccc3c2=O)c1 80.2%
O=C(Nc1ccc(N=Nc2ccccc2)cc1)c1ccc(Cl)cc1Cl 57.5%
